An excerpt weighted towards active compounds, which were near 7.9% of everything screened.
HT1080-NT tox – kills 2HG-producing HT-1080-NT fibrosarcoma cells; hit rate 1.6% among 360,000; HT-1080-NT fibrosarcoma viability, CellTiter-Glo ATP luminescence, 48 h; Potency, µM (highest dose often 46.1 µM), for the others: at the top dose activity, negative = less viability, actives largely listed as cytotoxic;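 also: NT is the 2HG producing partner of a matched IDH1 knockdown line; 0% = DMSO-treated cells and -100% = media-only wells without cells; nearly all actives have a fitted effect of over 55% in size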
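HT-1080-NT; 750 cells/well; 5% FBS RPMI; 48 h compound, 37 degrees C; CellTiter-Glo luminescence; curve fitting and curve-class assignment.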
KB-3-1 tox – KB-3-1 parental cell cytotoxicity; KB-3-1 viability, CellTiter-Glo ATP luminescence, 72 h; Potency, µM (titrated, usually from 46.1 µM), most hits filed as cytotoxic; hit rate 1.4% among 400,000; also: % is scaled to controls: 0 for no effect and ±100 for the full control effect; nearly all actives have a fitted effect of over 60% in size
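Viability of parental KB-3-1 cells, measured by CellTiter-Glo luminescence, followed a 72 h incubation at 37 °C with pinned compounds in phenol-red-free DMEM containing 10% FBS.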
KB-V1 MDR tox – KB-V1 MDR subline cytotoxicity | KB-V1 MDR cells viability, CellTiter-Glo, 72 h | Potency, µM (top dose mostly 46.1 µM), hits mostly cytotoxic | hit rate 3.4% among 400,000; also: % is scaled to controls: 0 for no effect and ±100 for the full control effect; nearly all actives have a fitted effect of over 60% in size
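KB-V1, DMEM (no phenol red) + 10% FBS; cpd pin-transferred, titration series; 72 h, 37 degrees C; CellTiter-Glo, luminescence. Data normalized, curve-fit.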
SW480 rerep – induces DNA re-replication in SW480 colon adenocarcinoma cells; SW480 DNA re-replication, Hoechst DNA content imaging, 48 h; hit rate 1.8% among 340,000; Potency, µM (highest dose often 46.1 µM), inactives show at the highest dose re-replication activation, usual class: activators; also: % of control where 0% means no effect; nearly all actives have a fitted effect of over 55% in size
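Readout is total intensity of Hoechst-stained nuclei, excited at 405 nm and collected at 500-530 nm. Compound treatment lasted 48 hr at 37 C in 5% CO2 before staining.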
MCF10A rerep – induces DNA re-replication in MCF 10a normal breast cells. MCF 10A DNA re-replication, Hoechst nuclear intensity, 48 h. Potency, µM (titrated, usually from 46.1 µM), without a hit: top-dose activity, positive = re-replication, most hits filed as activators. hit rate 2.9% among 350,000. AID 624296; also: % of control where 0% means no effect; nearly all actives have a fitted effect of over 50% in size
HT1080 IDH1KD tx – toxicity to HT-1080 IDH1 knockdown cells (counter line). HT-1080 IDH1 knockdown viability, ATP luminescence, 48 h. Potency, µM (highest dose often 46.1 µM), for inactives: at the top dose activity, negative = toxicity, actives largely listed as cytotoxic. hit rate 2% among 360,000. AID 686971;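 also: 0% = DMSO wells and -100% = cell-free medium wells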
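% activity derives from luminescence (CellTiter-Glo), normalised to DMSO and no-cell wells. HT-1080-IDH1KD cells, 750/well, had 48 h compound exposure at 37 °C.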
Numbers without * were called inactive; i = inactive; ? = inconclusive; · = not tested or not shown; [ ] = dose if it differs, or a comment. Calls follow the shape of the dose curve; as a rule, active = well fitted curve in the direction sought with a large enough effect; inconclusive = small, poorly fitted or top-dose-only effect, or another doubt; inactive = no such curve, though single readings can be large; an effect the other way counts as inactive or inconclusive. Potency is read from the fitted curve at half-maximal effect.

SMILES	HT1080-NT tox	KB-3-1 tox	KB-V1 MDR tox	SW480 rerep	MCF10A rerep	HT1080 IDH1KD tx
CCOC(=O)c1c(CN2CCN(CCO)CC2)n(-c2ccccc2)c2cc(Br)c(O)cc12	?	i	i	?	?	23µM*
CC1(C(=O)NCc2ccccc2Br)CCN1C(=O)Cc1ccc(-c2ccccc2)cc1 (stereo unspecified)	16µM*	?	?	·	·	?
CC12CCC(C)(c3nc4ccccc4nc31)C2(C)C	0%	i	i	-5%	4%	7%
COc1cc(OC)c2c(-c3cccc(-c4sccc4C(C)=O)c3)cc(=O)oc2c1	4.1µM*	2.9µM*	2.6µM*	6.5µM*	0.65µM*	3.7µM*
COc1cccc(NC(=O)Nc2cc(C(=O)O)ccc2N2CC3CC(C2)c2cccc(=O)n2C3)c1 (stereo unspecified)	1%	i	i	14%	2%	-5%
Cc1cccc(N(C)S(=O)(=O)c2ccc(-c3cnc(C4CC4)o3)cc2)c1	0.052µM*	?	?	0.15µM*	23µM*	?
CCCCNc1cc(C)nc(NCc2ccccc2)n1	26µM*	6.5µM*	5.8µM*	-2%[9.22 µM]	25%	23µM*
CO/N=C\CC(=O)Nc1ccc(Oc2ccccc2)cc1	?	8.2µM*	?	5.2µM*	?	?
Cc1cc(=O)n2nc(N3CCC(C(=O)NCc4cccc(Cl)c4)CC3)sc2n1	?	i	?	-15%	-1%	?
COc1ccc(CNC(=O)Nc2nc(C(N)Cc3ccc(Cl)cc3)cs2)cc1 (stereo unspecified)	?	?	?	·	·	16µM*
Cc1c(C(=O)O)sc2nc(/C=C/c3cccc(F)c3)[nH]c(=O)c12	7%	i	i	-2%	18µM*	12%
N#Cc1ccc(N2Cc3ccccc3C2=NC(=O)c2cccnc2Cl)cc1	2%	?	16µM*	3%	?	-3%
Cc1ccc2nc(N3CCN(C(=O)CCCC(=O)O)CC3)nc(-c3ccccc3)c2c1	-3%	i	i	3%	?	0%
CN1CCN(c2ccc(Cl)cc2NC(=O)/C=C/c2ccc(F)cc2)CC1	23µM*	i	i	?	?	16µM*
CCCSc1ccc(-c2nn(-c3ccccc3)cc2/C=C(/C#N)C(=O)NCCCOC)cc1	1%	i	?	4.1µM*	9%	3%
Cc1cc(Br)ccc1NC(=O)c1ccc(NS(=O)(=O)c2c(C)noc2C)cc1	·	i	i	·	·	·
COc1ccc(CCN(C)C(=S)NC(=O)c2ccc(F)cc2Cl)cc1OC	4%	i	15µM*	-10%	-6%	-1%
CNC(=S)N(Cc1ccco1)Cc1cc2cc(OC)c(OC)cc2[nH]c1=O	-10%	i	i	-7%	2%	-2%
COC(=O)CCCn1c(C)cc(C(=O)CCl)c1C	21µM*	i	i	?	?	?
COCCN(Cc1cc2ccc(C)c(C)c2nc1Cl)C(=O)N1CCOCC1	0%	i	i	-6%	0%	21%
Cc1ccc(S(=O)(=O)c2c(N)n(CC3CCOC3)c3nc4ccccc4nc23)cc1 (stereo unspecified)	1%	i	?	-4%	0%	-4%
Cc1nc([N+](=O)[O-])c(Br)n1CC(=O)c1cccc([N+](=O)[O-])c1	-25%	i	i	?	21µM*	?
CC(C)OC(=O)Cc1nc2sc(-c3ccccc3)cc2c(=O)[nH]1	0%	i	?	-1%	14%	1%
Cc1ccc(-c2c[n+](Cc3ccc(Cl)cc3)c3n2CCC3)cc1	?	?	i	5%	2%	?
S=C1SCN(Cc2ccco2)CN1Cc1ccco1	?	i	i	13µM*	?	13µM*
SMILES	HT1080-NT tox	KB-3-1 tox	KB-V1 MDR tox	SW480 rerep	MCF10A rerep	HT1080 IDH1KD tx
COC(=O)[C@@]12C[C@@H](CC(=O)N3CCSCC3)C(=O)N(Cc3ccc4c(c3)OCO4)C1=CCC(C)(C)C2	-25%	i	i	·	·	-19%
CN1CCN(C(=O)c2cccc3c(-c4ccc(F)c(F)c4)coc23)CC1	11%	i	i	·	·	8%
Cc1ccc(-n2c(=O)c3c(cnn3C)n(CC(=O)Nc3ccc(C)cc3C)c2=O)cc1	·	i	i	·	·	·
Cc1ccc(C)c(NC(=O)CCc2nnc3ccc(N4CCCCC4)nn23)c1	17%	i	i	22%	-4%	20%
O=S(=O)(c1ccc(F)cc1)c1snnc1-c1ccccc1	6.5µM*	13µM*	i	52%	7.3µM*	?
CCc1nnc(NC(=O)CCN(c2cc(C)cc(C)c2)S(=O)(=O)c2ccc(Cl)cc2)s1	1%	?	2.6µM*	26%	?	-8%
CCN(CC)C(=O)C1=C(C)N(Cc2ccc(OC)cc2)C(=O)C(CC(=O)NCCc2ccccn2)C1 (stereo unspecified)	-6%	i	i	·	·	-5%
COc1ccc(-n2c(=O)c3sc4ccccc4c3n(CC(=O)NCc3ccccc3)c2=O)cc1	·	i	i	·	·	·
N=c1c(C(=O)NCC2CCCO2)cc2c(=O)n3ccccc3nc2n1Cc1ccco1 (stereo unspecified)	6%	i	i	21µM*	?	7%
Cc1ccc(N/C=C2/Sc3ccccc3NC2=O)cc1	17%	i	?	3%	18µM*	6%
CCCC(=O)NC(c1ccccc1)c1ccc2cccnc2c1O (stereo unspecified)	-23%	?	?	?	?	?
Cc1cccc(NC(=O)c2ccccc2SCc2ccc(F)cc2)n1	-6%	i	21µM*	7%	6%	8%
Cc1cc(OC(=O)c2ccccc2C)c([N+](=O)[O-])c(=O)[nH]1	4%	i	i	-33%	-1%	5%
CCCCn1c(NC(=O)CC)c(C#N)c2nc3ccccc3nc21	8%	i	i	-5%	8%	15%
COC(=O)c1c(C)oc2ccc(N(C(=O)c3ccncc3)S(=O)(=O)c3cc(C)ccc3C)cc12	·	13µM*	6.5µM*	·	·	·
CCN(CC)S(=O)(=O)c1ccc2c(c1)nc(CCC(=O)Nc1ccc3c(c1)OCO3)n2CC	-4%	i	15µM*	-5%	2%	2%
CC1CCCCC12NC(=O)N(CC(=O)N1CCc3ccccc3C1)C2=O (stereo unspecified)	7%	i	i	-3%	-1%	8%

Screening data deposited in PubChem BioAssay by National Center for Advancing Translational Sciences (NCATS).
